# Results published in PubChem BioAssay (NCI).
# The panel holds about 83,000 compounds, 20% with a hit somewhere; the sample as a whole holds those more often.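 Testing used 96-well plates and a 48-hour single-concentration exposure. Example: -40 means 40% of the starting cells died.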 A number with no mark means an inactive call. Activity calls are given as the source filed them. How the source made its calls: active means growth percent below 10; inactive means the rest.
# Columns and labels:
# Assay in all cases: NCI-60 one-dose screen, 48 h (100 = growth as untreated, 0 = no growth, -100 = all killed)
# Conditions in all cases: 10 µM unless noted
# [1] = test system: SR leukemia
# [2] = test system: RPMI-8226 leukemia
# [3] = test system: OVCAR-8 ovarian
# [4] = test system: OVCAR-5 ovarian
# [5] = test system: OVCAR-4 ovarian
# [6] = test system: SK-OV-3 ovarian
# [7] = test system: IGROV1 ovarian
# [8] = test system: OVCAR-3 ovarian
# [9] = test system: HS 578T breast
# [10] = test system: NCI/ADR-RES ovarian
# [11] = test system: T-47D breast
# [12] = test system: BT-549 breast
# [13] = test system: MDA-MB-435 melanoma
# [14] = test system: SW-620 colon
# [15] = test system: MCF7 breast
# [16] = test system: HCT-116 colon
# [17] = test system: HCC-2998 colon
# [18] = test system: KM12 colon
# [19] = test system: MDA-MB-468 breast
Structure (SMILES),growth [1],growth [2],growth [3],growth [4],growth [5],growth [6],growth [7],growth [8],growth [9],growth [10],growth [11],growth [12],growth [13],growth [14],growth [15],growth [16],growth [17],growth [18],growth [19]
COc1ccc2c(c1)C(=O)N(C)C2C1c2c(cc3c(c2OC)OCO3)CCN1C (stereo not drawn),18.8%,73.8%,78.1%,67.2%,69.4%,64%,43.2%,9.03% (active),48.4%,27.9%,56.3%,68.5%,-21.1% (active),23.9%,14.7%,27.5%,63.2%,15.9%,8.46% (active)
Cc1cc(C2(c3cc(C)c(OCC(O)CNc4c(C)n(C)n(-c5ccccc5)c4=O)cc3C(C)C)OC(=O)c3ccccc32)c(C(C)C)cc1OCC(O)CNc1c(C)n(C)n(-c2ccccc2)c1=O (stereo not drawn),5.65% (active),24.4%,33.1%,50.9%,38.6%,67.5%,43.1%,15.5%,22.1%,58%,1.64% (active),27.3%,12.5%,18.4%,15.9%,5.4% (active),36.8%,16.5%,-13.9% (active)
FC(F)(F)c1cc2c(Cl)ncnc2n1CCC1CCOCC1,-64.3% (active),72.2%,18.1%,102%,-16.5% (active),50.6%,-90.6% (active),-75.4% (active),-42.5% (active),69%,66.6%,-41.1% (active),-29.6% (active),35%,34.7%,-53.5% (active),-90.6% (active),64.3%,-82.9% (active)
O=C(N/N=C/c1ccc(-c2cccc([N+](=O)[O-])c2)s1)c1[nH]c2ccc(Br)cc2c1-c1ccccc1,69.9%,89.2%,95.9%,106%,82.1%,93.4%,102%,62.1%,82.4%,105%,92.5%,88.4%,98.3%,99%,54.4%,82.9%,107%,109%,103%
C#CCN(C)CCCOc1ccc(N(CC)C(=O)c2cc(C(C)C)c(O)cc2O)cc1Cl,-34.3% (active),-33.5% (active),2.93% (active),19.7%,26.1%,7.75% (active),0.38% (active),20.6%,9.36% (active),-33.1% (active),10.1%,-8.72% (active),-26.1% (active),6.65% (active),0.137% (active),-3.98% (active),-78.2% (active),-9.83% (active),-46.8% (active)
COc1ccc(-c2nnc3c(/C=C/c4ccc(Br)cc4)nc4ccccc4n23)cc1,-19.4% (active),21.2%,46.1%,79.7%,52.9%,112%,47.8%,15.1%,81.6%,67.5%,64.2%,9.42% (active),28.9%,-10% (active),0% (active),-53.8% (active),87.7%,85.2%,32.7%
CC1CCc2c(sc3nc(SCC(=O)c4cccc(Br)c4)n(-c4ccccc4)c(=O)c23)C1 (stereo not drawn),22.3%,58.8%,19.2%,47.8%,30.6%,58%,33.7%,55.7%,57.7%,35.2%,15.9%,78.5%,29.5%,28.5%,56.9%,2.87% (active),60.6%,89.6%,29.6%
